From the OligoGym collection

biological target: ODF3L1; experiment: pooled miR-30 sensor sort-seq; sequence = guide strand; conditions: shRNA
Also: reference of the scale not given here.

Row | Sequence | sensor-assay potency score (higher = more potent)
1 | ATCTTCTCAAAGTAGTACTGGC | -0.892
2 | TGATCTATGTAGCCCGTGCAGG | -1.19
3 | TTGAGGTCCATCACTCTGTATG | -1.32
4 | TCCTTGTAGAACCAGTTCTTGT | -1.85
5 | ACATCCTCCTTGTAGAACCAGT | -1.04
6 | TCATGATCTATGTAGCCCGTGC | -0.361
7 | TAAGCTGGTGCCTTGAACATGG | 0.328
8 | TTGTGCACAGTGACCTGCTGGA | 0.448
9 | TGTCATGATCTATGTAGCCCGT | -0.612
10 | TTGAACATGGAGATGTCATGAT | 0.585

biological target: ODF4; experiment: as above; conditions: shRNA

Row | Sequence | sensor-assay potency score (higher = more potent)
11 | TCTGTGATCGTCTGTGCCCTTG | -0.736
12 | TCTACTGAGCCGAAACTGCTGC | 0.472
13 | TTCCAGGTCTCTGATGTTGGTC | -1.05
14 | TTCTACTGAGCCGAAACTGCTG | -0.397
15 | TTGAAGTAGCAAAGGATCGCGC | 0.0925
16 | TTGGTCTCTTTCTCCTTCTGAC | -0.95
17 | TCTCTTTCTCCTTCTGACCTGG | -0.166
18 | TAGCAAAGGATCGCGCAGGTGA | -0.209
19 | TCTTCTACTGAGCCGAAACTGC | -1.39
20 | TATAGGATAAGCACCAGCCAAC | -1.15

biological target: OGDHL; experiment: as above; conditions: shRNA

Row | Sequence | sensor-assay potency score (higher = more potent)
21 | TGGAGAACTGCATCACACCAGG | -1.03
22 | TTGAATCTACAGATAAGCGAGG | -0.941
23 | TTTGAATCTACAGATAAGCGAG | -0.201
24 | TAAGCCTCCTCACAGATCCGGT | -0.839
25 | TACATCTCCTCCATGTAACTGG | -0.405
26 | TTCTACTTTGGTACACATGAGC | -0.678
27 | TTCAGCACAGGCACCTGTCTGT | 0.114
28 | TTCATAGGCACACACGTCCTGC | -1.24
29 | TTGCTCATCTGCAGGAACCTTT | -0.719
30 | TTGACCACGATCCAGTTGCAGT | -1.4
31 | TACTTTGGTACACATGAGCTGT | -0.325
32 | TTCTTGGTCATGTCCGCACGGC | -0.866

biological target: OLFML2A; experiment: as above; conditions: shRNA

Row | Sequence | sensor-assay potency score (higher = more potent)
33 | TTCAAACATACAGACATCCAGG | -0.00393
34 | TAGTTGGTGACATAGATCCTGT | -0.519
35 | TTGTAGGGTAGCTTGTACATGT | -0.494
36 | TTGAGTTTCTCCATCTTCCACT | -0.593
37 | TACTTGATGATGTTCTTGGTGA | 0.197
38 | TAACTTTTAAAAATCAGCCTAT | -0.201
39 | TTATACTTGACTTTGTTCTAAA | -0.893
40 | TTGTACATGTTACTCCAGCGGC | -0.677
